Screening results deposited in PubChem BioAssay by National Center for Advancing Translational Sciences (NCATS).
Compounds with a hit are over-represented: about 21% of the library has one in this group of screens.
SARS PLpro yeast = qHTS of Yeast-based Assay for SARS-CoV PLP | S. cerevisiae expressing SARS-CoV PLpro, growth rescue | Potency, µM (top dose mostly 32.9 µM), actives largely listed as activators | hit rate 0.19% among 330,000; further: nearly all actives have a fitted effect of over 55% in size
CHX counter = Cycloheximide Counterscreen for Small Molecule Inhibitors of Shiga Toxin; cell reporter, cycloheximide protein synthesis inhibition counterscreen; max response, %; hit rate 12% among 300,000; in the data active means max response mostly above about 13%, no sharp cut-off; inactive means mostly below about 14%; further: read at 38.3 µM for the half of the compounds with a filed dose
Shiga toxin inh = A qHTS for Small Molecule Inhibitors of Shiga Toxin; AID 2315, 2010; Vero cells, Shiga toxin protein synthesis inhibition reporter; hit rate 9.2% among 290,000; inhibition, % at 38.7 µM; in the data active means inhibition mostly above about 28%, no sharp cut-off; inactive means mostly below about 43%
Pf growth 96h = Primary qHTS for delayed death inhibitors of the malarial parasite plastid, 96 hour incubation | P. falciparum luciferase reporter growth, 96 h | hit rate 6.9% among 320,000 | AID 504834, 2011 | Potency, µM (top dose mostly 28.7 µM), most hits filed as inhibitors; active means well fitted inhibition curve with a large enough effect; inconclusive means small, poorly fitted or top-dose-only effect, or another doubt; inactive means no such curve, though single readings can be large or run the other way
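Two parasite generations (96 h, 37 C, 5% CO2) of compound exposure in infected erythrocytes (0.05% parasitemia, 2% hematocrit). Luciferase-reporter P. falciparum; decreased luminescence indicates inhibited growth, aimed at apicoplast-acting delayed death.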
NS1 function inh = qHTS Assay for Inhibitors of Influenza NS1 Protein Function; Potency, µM (series often up to 46.1 µM); hit rate 0.4% among 270,000; AID 2326, 2010; further: actives are rising curves; nearly all actives have a fitted effect of over 50% in size
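Read-out: OD600 growth recovery of NS1-expressing budding yeast. Cells grown overnight at 30C in -URA glucose medium, washed, resuspended and diluted 1:100 in 2% galactose assay medium, pH 6.0. Same strain lacking NS1 served as positive control.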
Pf growth 48h = Primary qHTS for delayed death inhibitors of the malarial parasite plastid, 48 hour incubation; P. falciparum luciferase growth in erythrocytes, 48 h; AID 504832, 2011; Potency, µM (top dose mostly 28.7 µM), most hits filed as inhibitors; hit rate 5.9% among 310,000; active means well fitted inhibition curve with a large enough effect; inconclusive means small, poorly fitted or top-dose-only effect, or another doubt; inactive means no such curve, though single readings can be large or run the other way
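Growth was read as firefly luciferase luminescence after a 48 h, 37 C, 5% CO2 exposure of compounds to reporter-bearing P. falciparum cultures (0.1% parasitemia, 2% hematocrit final) in Albumax-supplemented RPMI 1640.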
Each line names hits and unclear results; the compound was inactive in the other large screens. Unless noted, the call rests on the fitted dose curve.

COc1ccc(C(CNC(=O)c2cccc3cccnc23)N(C)C)cc1 (stereo not drawn)	Pf growth 96h inconclusive
Cc1cccc(N/C=C/C(=O)c2cccs2)c1C	CHX counter 49.4, Shiga toxin inh 74.0, Pf growth 96h 4.65µM
Cc1c2ccccc2c(C)c2c1ccc1ccccc12	Pf growth 96h 0.66µM, Pf growth 48h 0.93µM (no result: SARS PLpro yeast, CHX counter, Shiga toxin inh, NS1 function inh)
CN1CCc2cc(Cl)c(O)cc2C(c2ccccc2)C1 (stereo not drawn)	none (no result: SARS PLpro yeast, CHX counter, Shiga toxin inh, Pf growth 96h, Pf growth 48h)
CCC1=NN(C(=O)c2ccc(Cl)cc2)C(O)(c2ccccc2)C1 (stereo not drawn)	Pf growth 96h 3.29µM, Pf growth 48h inconclusive
CCOC(=O)N1CCN(C(=O)c2cccn3c(=O)c4sccc4nc23)CC1	Pf growth 96h 2.33µM
NC(=O)c1c(NC(=O)c2cccs2)sc2c1CCCCCC2	SARS PLpro yeast inconclusive, CHX counter 30
CN(CC1CCCO1)S(=O)(=O)c1ccc(C(=O)Nc2nc(-c3ccccn3)cs2)cc1 (stereo not drawn)	Pf growth 96h 3.29µM, Pf growth 48h 11.7µM
Cc1nc2cc(CO)ccc2s1	none
COc1cccc(CN2CCNC(=O)C2CC(=O)N(C)C2CCOCC2)c1OC (stereo not drawn)	none
CCn1c(=O)cc(SCC(=O)NCc2ccc(C)o2)c2ccccc21	Pf growth 96h 12µM (no result: Pf growth 48h)
CCN(CC)S(=O)(=O)c1cc(NC(=O)c2cc([N+](=O)[O-])ccc2N2CCOCC2)ccc1C	Pf growth 96h inconclusive, Pf growth 48h inconclusive
O=NCc1ccc([N+](=O)[O-])o1	Pf growth 96h 13µM, Pf growth 48h inconclusive (no result: SARS PLpro yeast, CHX counter, Shiga toxin inh, NS1 function inh)
CCn1ccnc1CN(C)Cc1nc(-c2ccc(C(=O)OC)cc2)no1	none
COc1ccc(CN2CCN(CCc3ccccc3)C(CCO)C2)c(O)c1 (stereo not drawn)	Pf growth 48h 10µM
N#CCCN(C(=O)CSc1ncccn1)c1ccc2c(c1)OCCO2	Pf growth 96h inconclusive (no result: CHX counter, Shiga toxin inh, NS1 function inh)
COc1ccc([N+](=O)[O-])cc1NC(=O)c1ccccc1N(C)S(C)(=O)=O	Pf growth 96h inconclusive (no result: NS1 function inh)
CCCCNC(=O)C(=O)N/N=C/c1ccc(OCC(=O)Nc2cccc(OC)c2)c(OC)c1	NS1 function inh inconclusive
Cc1cc(NC(=O)c2ccccc2)no1	CHX counter 51, Shiga toxin inh 73 (no result: Pf growth 48h)
Nc1nc2ccccc2n1CCOc1ccc(F)cc1	Pf growth 96h 15µM, Pf growth 48h 8.3µM
CCCc1ccc(OCc2nc(-c3ccc(NC(=O)c4cccs4)cc3)no2)cc1	CHX counter 80, Shiga toxin inh 176, Pf growth 96h inconclusive, Pf growth 48h 1.9µM
Cc1ccc(C(=O)NCc2nc3ccccc3[nH]2)o1	CHX counter 34.0, Shiga toxin inh 97.2
Cc1csc(SCc2ccc(C(=O)O)cc2)n1	Pf growth 96h inconclusive (no result: Pf growth 48h)
CCOC(=O)c1cnc(SCC(=O)c2ccc(C)cc2)nc1N	Pf growth 96h inconclusive
Cc1cccc(NC(=O)CC2CCC2)c1	CHX counter 20 (no result: Pf growth 96h)
O=C(N/N=C\c1ccoc1)c1ccco1	CHX counter 35.4, Shiga toxin inh 60.8
C=CCOC(=O)C1=C(C)NC(SCC(=O)Nc2ccc(C)c(Cl)c2)=C(C#N)C1c1ccco1 (stereo not drawn)	Pf growth 96h inconclusive, Pf growth 48h 4.15µM
CCN(CC)c1nc(Nc2ccccc2)nc(Oc2ccc(C(=O)OC)cc2)n1	none
CC(C)C[C@H](NC(=O)c1nc[nH]c1C(=O)N[C@@H](CCCCN)C(=O)OC(C)(C)C)C(=O)OC(C)(C)C	none (no result: CHX counter, Shiga toxin inh, Pf growth 96h, NS1 function inh, Pf growth 48h)
CC(=O)c1ccc(OCc2cc(C(=O)N3CCCCC3c3cccnc3)no2)cc1 (stereo not drawn)	CHX counter 54, Shiga toxin inh 81, Pf growth 48h inconclusive
CCCCn1c(O)c(C(C)=Nc2c(C)n(C)n(-c3ccccc3)c2=O)c(=O)[nH]c1=O	Pf growth 96h inconclusive
CC1CC(C)CN(CCCNC(=O)Cc2c(C(=O)O)[nH]c3ccccc23)C1 (stereo not drawn)	Pf growth 96h inconclusive
O=C(COC(=O)[C@@H]1CC(O)CN1S(=O)(=O)c1ccccc1[N+](=O)[O-])Nc1ccc2ccccc2c1 (stereo partly drawn)	none
CC(=O)c1cccc(NC(=S)NC(=O)c2ccccc2Br)c1	NS1 function inh inconclusive
CN(C(=O)c1ccc(OC2CCN(CCc3ccccc3)CC2)cc1)C1CCOCC1	Pf growth 96h 9.3µM
CC1CCCC(NC(=O)CCNC(=O)c2ccc(Br)cc2)C1C (stereo not drawn)	Pf growth 48h inconclusive (no result: CHX counter, Shiga toxin inh, NS1 function inh)
COc1cc2oc3ccccc3c(=O)c2cc1OC	none
